± gives the standard deviation of the averaged measurements. The full ranking holds about 33,000 sequences; the median of “E-score (dimensionless, -0.5 to 0.5)” is about -0.046, and the highest 2% start at about 0.36. The list comes from a sample in which the highest values are over-represented; it also holds similar and randomly drawn sequences.
Tested on: T1, SpTbr T-box DNA-binding domain (GST fusion)
T1 sequence: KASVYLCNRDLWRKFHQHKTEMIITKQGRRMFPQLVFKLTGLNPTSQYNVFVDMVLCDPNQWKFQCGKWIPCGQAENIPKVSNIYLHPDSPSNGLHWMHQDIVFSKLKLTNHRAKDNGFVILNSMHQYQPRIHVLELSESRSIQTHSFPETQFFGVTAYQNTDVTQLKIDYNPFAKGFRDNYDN
Assay: PBM E-score of 8-mer (E-score (dimensionless, -0.5 to 0.5)); Tbr is Tbrain of the sea star Patiria miniata (Pm) or the sea urchin Strongylocentrotus purpuratus (Sp); higher = stronger binding preference
Conditions: the construct has about 5 more residues each side
Procedure, shortened: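 Each ungapped 8-mer received an enrichment E-score from the Universal PBM Analysis Suite, averaged over duplicate arrays. The proteins were Tbr T-box DNA-binding domains, covering the whole T-box plus about five flanking residues, fused to GST and expressed in BL21 E. coli at 20 °C before glutathione affinity purification. Universal Agilent oligonucleotide arrays were made double-stranded by primer extension and incubated with 200 nM protein in PBS (pH 7.5). The arrays were then scanned and quantified, and every 8-mer was scored from probe intensities.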

Sequence	PBM E-score of 8-mer
CTTCCAGA	-0.22 ± 0.011
ACACCTCG	0.4804 ± 0.0036
AGATGACG	0.125 ± 0.029
CTCTTCAC	0.292 ± 0.018
CTGTACCA	-0.0774 ± 0.055
TGCGCGAA	0.349 ± 0.036
CACAAGTC	0.166 ± 0.039
GTGATAAA	0.305 ± 0.051
CGTTAACC	0.113 ± 0.07
CGAGATCG	0.175 ± 0.058
ATGCGATA	0.0476 ± 0.028
AGCTGTCG	0.263 ± 0.013
CCGGTGAG	0.089 ± 0.024
GACACTTA	0.393 ± 0.0065
CCCCAGCC	-0.0674 ± 0.013
GGTTGTCA	0.338 ± 0.0013
GTCTTGGA	-0.322 ± 0.015
ACACATCA	0.339 ± 0.0072
AGGTGGAA	0.0503 ± 0.028
CGTGAGAA	0.347 ± 0.016
GAATCAGA	-0.0679 ± 0.055
TATTGCCA	0.0232 ± 0.0082
AGTCACGA	0.152 ± 0.0034
CGAAGTAC	-0.169 ± 0.067
AGCGGGCA	-0.0395 ± 0.016

Sequence	PBM E-score of 8-mer
GGAGCAAC	0.0231 ± 0.049
CAACACCG	0.312 ± 0.0065
CGCAGAGA	-0.217 ± 0.082
AGGCGAGA	0.373 ± 0.012
GGCGTGCA	0.0836 ± 0.055
GATAACGC	0.288 ± 0.011
GACATTGC	0.0656 ± 0.018
CCTGTGAG	0.24582 ± 4.2e-05
AGGTGGGA	0.433 ± 0.0055
ATAGCACA	0.156 ± 0.06
AGACTCGG	-0.23 ± 0.019
CGTGCGCA	0.155 ± 0.0026
ACGTGTGG	0.416 ± 0.00045
TCTCGAAA	-0.0659 ± 0.035
GGTGTGTA	0.356 ± 0.008
ATGCTCAC	0.277 ± 0.023
ATTGTGGA	0.0374 ± 0.11
ATGCCAAC	0.124 ± 0.0029
CGAGGGGA	-0.0885 ± 0.018
GCGTGTGA	0.399 ± 0.0074
GCCACACC	0.421 ± 0.036
GAGGTGGA	0.06436 ± 0.00017
GGCGAACA	0.137 ± 0.018
ACGTGCCA	0.361 ± 0.033
AACCTAAC	-0.0237 ± 0.04

Sequence	PBM E-score of 8-mer
CGTGTTAC	0.308 ± 0.0063
CCGTCAAC	0.24 ± 0.021
CAGACCTG	-0.0842 ± 0.0016
GCGACACC	0.432 ± 0.021
CCACATCC	-0.0299 ± 0.14
ATGTGTGC	0.299 ± 0.0091
CAGATTGA	-0.076 ± 0.021
CGTGCTAA	0.349 ± 0.0041
CTTACACC	0.392 ± 0.025
CGACGCGA	0.159 ± 0.068
AAGGTACG	-0.0434 ± 0.066
TATGTACA	-0.174 ± 0.083
CGATCAGC	0.0172 ± 0.057
CCACCACA	0.131 ± 0.073
AGTGGCAG	0.171 ± 0.033
AAGGTGGT	0.247 ± 0.033
AGGGTGCA	0.188 ± 0.025
CGTTGTGA	0.162 ± 0.028
ATGTGCGC	0.211 ± 0.054
AACACTCC	0.283 ± 0.039
CGTTCGCC	0.11 ± 0.024
CTGTGAAC	0.4126 ± 0.00049
GTCACACA	0.409 ± 0.03
CCCACTCG	0.05 ± 0.13
ACTCGATG	-0.0556 ± 0.081

Sequence	PBM E-score of 8-mer
GGAGAACC	0.0265 ± 0.00056
AGTGGCAA	0.305 ± 0.0085
CAAGTGTG	0.453 ± 0.0056
AGGGTGAT	0.123 ± 0.024
CACAGGTA	0.141 ± 0.0043
ATGTTAAC	0.182 ± 0.097
GCAACAAC	0.0625 ± 0.016
TAGACAGA	-0.0941 ± 0.02
CCACGCGA	0.172 ± 0.028
CCGCGACG	0.0384 ± 0.061
CAGTCCAC	0.192 ± 0.026
CTAGGTGC	0.3603 ± 0.003
ACGCGAAA	0.138 ± 0.018
AGGTGCCC	0.00863 ± 0.0099
GACAACTC	0.252 ± 0.019
CGTCAACA	0.356 ± 0.0058
CCACTATC	0.129 ± 0.028
GAGTGTTA	0.386 ± 0.021
GGTACTCA	-0.0116 ± 0.057
CGGGGGAC	-0.117 ± 0.088
CGTGACAC	0.38 ± 0.015
ATTCTCAC	0.415 ± 0.015
GCAGCGCC	0.189 ± 0.062
AACCTACC	-0.182 ± 0.056
GCAGAAGA	-0.218 ± 0.017

Sequence	PBM E-score of 8-mer
GTGTGTCA	0.346 ± 0.0092
AAAGCAGT	-0.167 ± 0.049
GAGTTTGA	0.00341 ± 0.029
AGTGTCTA	0.17 ± 0.024
CTCGCACA	0.37 ± 0.016
TATGACAA	0.0285 ± 0.073
CAGTGTTC	0.0165 ± 0.024
AACACGTT	0.367 ± 0.044
CGACTGAC	0.0364 ± 0.013
ATCACGCG	0.357 ± 0.012
GAACGATC	0.0814 ± 0.028
AAGTGCTC	0.118 ± 0.051
GCAAAAAA	-0.111 ± 0.022
CGTTAACA	0.4129 ± 0.0026
TCACCTGA	0.3337 ± 0.0032
AGCTTTGA	-0.239 ± 0.067
ATGGTGTA	0.127 ± 0.015
GCTGGGCC	-0.144 ± 0.0084
TACTTGGA	-0.311 ± 0.035
AGCGGTGC	-0.00638 ± 0.018
AACCTACG	-0.159 ± 0.083
CGCACTGC	0.104 ± 0.0094
GTTCGCGA	0.389 ± 0.0052
GTCGACAC	0.394 ± 0.018
CAGATAGA	-0.131 ± 0.025

Sequence	PBM E-score of 8-mer
ATATGTCG	0.139 ± 0.047
CAGGTGTC	0.4679 ± 0.0019
AAACACCG	0.155 ± 0.0066
CACCTTTC	0.379 ± 0.024
ATCGCAAA	0.0887 ± 0.0029
GGAGACAC	0.193 ± 0.045
CCCGCTTC	0.139 ± 0.082
ATCGCGAC	0.271 ± 0.036
ATTGAAGG	-0.0895 ± 0.13
AGTTGACC	-0.106 ± 0.098
AAGGTGTA	0.394 ± 0.023
ACTCAATC	-0.0092 ± 0.032
AAAGTAGC	-0.0267 ± 0.0034
CCGGTTCC	-0.27 ± 0.0077
CAGCCTCC	-0.239 ± 0.021
CACTCACA	0.377 ± 0.017
GGTGTAAA	0.436 ± 0.012
GCTCGCAC	0.4252 ± 0.0014
CACACTGA	0.235 ± 0.0071
GACCGTCA	0.0838 ± 0.01
AAACCATC	-0.0776 ± 0.02
CCGGTGTA	0.115 ± 0.037
ATAGTGTC	0.272 ± 0.07
ACTAAATA	-0.131 ± 0.019
AATCACAC	0.457 ± 0.011

Sequence	PBM E-score of 8-mer
CCTCACCA	0.197 ± 0.025
CCACCACC	0.101 ± 0.038
AGAGTGGG	-0.128 ± 0.066
ACGTGATG	0.0808 ± 0.05
AAAGTGAG	0.217 ± 0.0053
GGTGCTAC	0.42 ± 0.007
GCTAGCAC	0.2678 ± 0.0018
AGGTGAGA	0.4826 ± 0.0046
CAGATGCG	-0.139 ± 0.019
CGATTTTA	-0.151 ± 0.033
ATTAGCAG	0.0716 ± 0.046
CCCACCTA	0.282 ± 0.013
GGTGACGA	0.418 ± 0.018
ATACGCAC	0.153 ± 0.063
TGCGACAA	0.271 ± 0.022
CCACCCGC	0.105 ± 0.028
CGCTCACC	0.0959 ± 0.018
ATGCCCGC	0.031 ± 0.012
AAGAATTC	-0.22 ± 0.027
CGATACCC	-0.00698 ± 0.068
CGTGTTTA	0.123 ± 0.047
CGTCGAGA	-0.0352 ± 0.014

Reference: the supplement of paper PMC4166925
